Data taken from PubChem BioAssay (NCATS).
Records with an inconclusive call do not appear. Calls of active or inactive are those of the source. Calls come from the whole dose curve; as a rule, active = well fitted curve in the direction sought with a large enough effect; inconclusive = small, poorly fitted or top-dose-only effect, or another doubt; inactive = no such curve, though single readings can be large; an effect the other way counts as inactive or inconclusive.

Tests used:
[1] = target: Phospholipid hydroperoxide glutathione peroxidase GPX4 (Homo sapiens) (UniProt P36969); assay: Primary qHTS Assay for Inhibitors of Recombinant Selenoprotein Glutathione Peroxidase 4 (GPX4) (AID 1845192); note: nearly all actives have a fitted effect of over 65% in size; note: potency is the fitted concentration of half-maximal effect
Summary of the method: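 NADPH consumption, followed by fluorescence at 340/450 nm between 0 and 15 min, reports GPX4 activity via coupled glutathione reductase (100 nM). Enzyme 200 nM was pre-exposed to compound 30 min; 0.5 mM cumene hydroperoxide and 1 mM GSH served as substrates.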

[2] = target: Luciferin 4-monooxygenase (Photinus pyralis) (UniProt P08659); assay: Primary firefly luciferase (FLuc) qHTS assay for identification of artifact compounds. (AID 1845220); note: nearly all actives have a fitted effect of over 60% in size
Summary of the method: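 FLuc 10 nM; luciferin 10 uM; ATP 10 uM; Tris-acetate pH 7.6, Mg-acetate 10 mM; 15 min RT preincubation; 5 min reaction; luminescence.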

[3] = test system: Nanoluciferase (engineered Oplophorus gracilirostris luciferase); assay: Primary Nanoluciferase (NLuc) qHTS assay for identification of artifact compounds. (AID 1845222);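 note: NLuc secreted into diluted conditioned medium of S16 cells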
Summary of the method: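 NLuc from S16 cell medium (1:55) plus test compounds, 15 min, room temperature. Luminescence after Nano-Glo (1:100) addition, 5 min.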

[4] = Primary redox qHTS assay for identification of artifact compounds. (AID 1845223)
Summary of the method: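 Amplex Red (25 uM) and HRP (250 mU/mL) in HBSS, with compounds for 15 min, then 250 uM DTT for 30 min, room temperature, dark. Fluorescence 525/598 nm read; normalized to DMSO and 10 uM DA3003; Hill fit.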

[5] = Quantitative High-Throughput drug screen in 47 multiple myeloma cell lines against the NCATS MIPE library collection: KMM1_JCRB cell viability assay (AID 1918960); note: nearly all actives have a fitted effect of over 30% in size; note: potency is the fitted concentration of half-maximal effect
Summary of the method: (§1)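 ATP readout (CellTiter-Glo), 48 h drug incubation, 37 °C/5% CO2, 500 cells per well; normalisation to DMSO (100%) and media-only (0%) controls.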

[6] = Quantitative High-Throughput drug screen in 47 multiple myeloma cell lines against the NCATS MIPE library collection: JIM3_ECACC cell viability assay (AID 1918963; note: nearly all actives have a fitted effect of over 35% in size; note: potency is the fitted concentration of half-maximal effect)
Summary of the method: (§2)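 Luminescent ATP measurement with CellTiter-Glo gives viability, scaled between DMSO-only wells (100%) and media-only wells (0%). Cells, 500 per well, faced library compounds for 48 hours at 37C.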

[7] = Quantitative High-Throughput drug screen in 47 multiple myeloma cell lines against the NCATS MIPE library collection: JIM1_ECACC cell viability assay (AID 1918964; note: potency is the fitted concentration of half-maximal effect)
Summary of the method: (§3)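 qHTS of the MIPE 4.0 collection: 500 myeloma cells/well, 48 h drug exposure at 37C in 5% CO2, then CellTiter-Glo for 5 min at room temperature before luminescence reading.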

[8] = Primary fluorescence-based thiol-reactive (MSTI) qHTS assay for identification of artifact compounds. (AID 1845221);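 note: thiol-reactive compounds lower the probe fluorescence signal; nearly all actives have a fitted effect of over 65% in size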
Summary of the method: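 One-hour, room-temperature, dark incubation of compound with 4 uM MSTI in PBS (pH 7.4, 2% DMSO) precedes a fluorescence read at 525 nm excitation, 598 nm emission; Hill-equation fitting yields concentration-response values.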

[9] = Quantitative High-Throughput drug screen in 47 multiple myeloma cell lines against the NCATS MIPE library collection: FR4_PLB cell viability assay (AID 1918924; note: nearly all actives have a fitted effect of over 35% in size; note: potency is the fitted concentration of half-maximal effect)
Summary of the method: as §2

[10] = Quantitative High-Throughput drug screen in 47 multiple myeloma cell lines against the NCATS MIPE library collection: EJM_DSMZ cell viability assay (AID 1918926; note: nearly all actives have a fitted effect of over 30% in size; note: potency is the fitted concentration of half-maximal effect)
Summary of the method: as §3

[11] = Quantitative High-Throughput drug screen in 47 multiple myeloma cell lines against the NCATS MIPE library collection: ARP1_JJKsccF8 cell viability assay (AID 1918928; note: nearly all actives have a fitted effect of over 40% in size; note: potency is the fitted concentration of half-maximal effect)
Summary of the method: as §1

[12] = target: Glutathione peroxidase 1 (Homo sapiens) (UniProt P07203); assay: Primary qHTS Assay for Inhibitors of Recombinant Selenoprotein Glutathione Peroxidase 1 (GPX1) (AID 1845191); note: nearly all actives have a fitted effect of over 65% in size
Summary of the method: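 10 nM GPX1 + cpd, 30 min RT; start w/ 1 mM GSH, 0.5 mM cumene hydroperoxide, 0.5 mM NADPH, 100 nM GR, 0.01% BSA; buffer 50 mM Tris-HCl pH 7.5, 2 mM EDTA, 150 mM NaCl; Fl 340/450, 0 & 15 min.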

[13] = Quantitative High-Throughput drug screen in 47 multiple myeloma cell lines against the NCATS MIPE library collection: Delta47_JCRB cell viability assay (AID 1918925; note: nearly all actives have a fitted effect of over 45% in size; note: potency is the fitted concentration of half-maximal effect)
Summary of the method: as §3

[14] = Quantitative High-Throughput drug screen in 47 multiple myeloma cell lines against the NCATS MIPE library collection: AMO1_DSMZ cell viability assay (AID 1918927; note: nearly all actives have a fitted effect of over 30% in size; note: potency is the fitted concentration of half-maximal effect)
Summary of the method: as §3

[15] = Quantitative High-Throughput drug screen in 47 multiple myeloma cell lines against the NCATS MIPE library collection: ARD_JJKsccE7 cell viability assay (AID 1918929; note: potency is the fitted concentration of half-maximal effect)
Summary of the method: as §3

[16] = Quantitative High-Throughput drug screen in 47 multiple myeloma cell lines against the NCATS MIPE library collection: Karpas620_DSMZ cell viability assay (AID 1918959); note: nearly all actives have a fitted effect of over 30% in size; note: potency is the fitted concentration of half-maximal effect
Summary of the method: as §2

[17] = Quantitative High-Throughput drug screen in 47 multiple myeloma cell lines against the NCATS MIPE library collection: Karpas417_ECACC cell viability assay (AID 1918961); settings: Karpas417 myeloma viability, CellTiter-Glo ATP luminescence, 48 h; viability (% of DMSO): at 45.8 µM (top of the series); note: potency is the fitted concentration of half-maximal effect
Summary of the method: (§4)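 Steps: seed 500 cells per well; pin-transfer MIPE 4.0 library; incubate 48 h at 37C, 5% CO2, humidified; add CellTiter-Glo, 5 min room temperature; read luminescence.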

[18] = Quantitative High-Throughput drug screen in 47 multiple myeloma cell lines against the NCATS MIPE library collection: KHM11_PLB cell viability assay (AID 1918962); note: nearly all actives have a fitted effect of over 35% in size; note: potency is the fitted concentration of half-maximal effect
Summary of the method: as §2

[19] = Quantitative High-Throughput drug screen in 47 multiple myeloma cell lines against the NCATS MIPE library collection: INA6_PLB cell viability assay (AID 1918965; note: nearly all actives have a fitted effect of over 55% in size; note: potency is the fitted concentration of half-maximal effect)
Summary of the method: as §4

[20] = Quantitative High-Throughput drug screen in 47 multiple myeloma cell lines against the NCATS MIPE library collection: JJN3_DSMZ cell viability assay (AID 1918966; note: nearly all actives have a fitted effect of over 50% in size; note: potency is the fitted concentration of half-maximal effect)
Summary of the method: as §3

Measured: Potency

Chain of Phospholipid hydroperoxide glutathione peroxidase GPX4 (Homo sapiens) (P36969 whole entry, looked up): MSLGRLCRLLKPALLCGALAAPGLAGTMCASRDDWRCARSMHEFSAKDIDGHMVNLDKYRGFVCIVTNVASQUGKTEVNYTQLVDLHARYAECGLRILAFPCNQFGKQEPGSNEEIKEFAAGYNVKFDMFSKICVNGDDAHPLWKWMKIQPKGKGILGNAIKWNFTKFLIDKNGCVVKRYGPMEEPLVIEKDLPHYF
Chain of Glutathione peroxidase 1 (Homo sapiens) (P07203 whole entry, looked up): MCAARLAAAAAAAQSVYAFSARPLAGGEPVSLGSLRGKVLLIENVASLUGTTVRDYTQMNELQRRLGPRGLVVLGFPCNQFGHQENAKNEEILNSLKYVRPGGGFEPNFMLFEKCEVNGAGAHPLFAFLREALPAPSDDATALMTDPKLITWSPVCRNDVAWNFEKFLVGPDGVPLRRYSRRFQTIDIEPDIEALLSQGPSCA

CO[C@H]1C=CO[C@@]2(C)Oc3c(C)c(O)c4c(O)c(c5c(c4c3C2=O)NC2(CCN(CC(C)C)CC2)N=5)=NC(=O)C(C)=CC=C[C@H](C)[C@H](O)[C@@H](C)[C@@H](O)[C@@H](C)[C@H](OC(C)=O)[C@H]1C
inactive: [1] | [2] | [3] | [4] | [5] | [6] | [7]

COc1ccc(Cc2ccc(NC(N)=O)cc2)cc1-c1cccc(Cl)c1
inactive: [1] | [2] | [8] | [3] | [4] | [9] | [10] | [11] | [6]

CN(C)c1cc(NC(=O)CNC(C)(C)C)c(O)c2c1C[C@@H]1C[C@H]3[C@H](N(C)C)C(=O)C(C(N)=O)=C(O)[C@@]3(O)C(=O)C1=C2O
not listed: [1] | [2] | [3] | [4] | [7] | [8] | [20]
inactive: all other assays above

COc1ccc2c(Oc3ccc(NC(=O)c4c(C)n(CC(C)(C)O)n(-c5ccccc5)c4=O)nc3)ccnc2c1
inactive: [1] | [2] | [8] | [3] | [16] | [6] | [7]
active: [9] 20.9 µM

CC(=O)Nc1ccc([C@H](C)C(=O)Nc2ncc(C(C)C)s2)cc1
active: [9] 1.87 µM | [10] 0.743 µM | [14] 0.662 µM | [11] 2.64 µM | [15] 1.18 µM | [16] 2.35 µM | [5] 5.26 µM | [18] 4.69 µM | [6] 7.43 µM | [7] 1.66 µM | [19] 4.18 µM
inactive: [1] | [2] | [8] | [3] | [4]

O=c1cc(-c2ccccc2)oc2cc(O)c(O)c(O)c12
inactive: [12] | [10] | [15] | [16] | [5]

CC[C@@]1(O)C[C@H](O[C@H]2C[C@H](N(C)C)[C@H](O[C@H]3C[C@H](O)[C@H](O[C@H]4CCC(=O)[C@H](C)O4)[C@H](C)O3)[C@H](C)O2)c2c(cc3c(c2O)C(=O)c2c(O)cccc2C3=O)[C@@H]1C(=O)OC
active: [9] 0.332 µM | [13] 0.0662 µM | [10] 0.469 µM | [14] 0.833 µM | [11] 1.05 µM | [15] 5.26 µM | [18] 0.132 µM | [6] 0.332 µM | [19] 0.0662 µM
inactive: [12]

CN(C)C1CCN(C(=O)c2ccc(NC(=O)Nc3nc(N4CCOCC4)nc(N4CCOCC4)n3)cc2)CC1
inactive: [1] | [2] | [8] | [3] | [4]
active: [9] 0.0093 µM | [10] 0.166 µM | [14] 1.18 µM | [11] 0.0166 µM | [17] 0.0662 µM | [6] 0.209 µM | [20] 0.0833 µM

N[C@H](CSC(c1ccccc1)(c1ccccc1)c1ccccc1)C(=O)O
inactive: [12]
active: [9] 5.26 µM | [10] 18.7 µM | [14] 23.5 µM | [11] 13.2 µM | [6] 10.5 µM | [7] 14.8 µM

CC[C@]1(O)C[C@@H]2CN(CCc3c([nH]c4ccccc34)[C@@](C(=O)OC)(c3cc4c(cc3OC)N(C)[C@H]3[C@@](O)(C(=O)OC)[C@H](OC(C)=O)[C@]5(CC)C=CCN6CC[C@]43[C@@H]65)C2)C1
inactive: [1] | [2] | [3]

CCn1c(C(=O)N(C2CC2)C2CC2)cc2c3c(ncn3C)c(Nc3cc(C)n(C)n3)nc21
inactive: [1] | [2] | [3] | [4] | [14] | [16]
active: [6] 18.7 µM | [20] 20.9 µM

CCCCC1C(=O)N(c2ccccc2)N(c2ccccc2)C1=O
inactive: [1]

O=C(O)c1ccc(-c2c[nH]c3ncc(-c4ccccc4)cc23)cc1C1CCCC1
inactive: [12] | [10] | [11] | [5]
active: [14] 2.96 µM | [15] 0.935 µM

Cc1ccc(/C=N/NC(=O)c2ccccc2Oc2ccccc2)o1
active: [6] 23.5 µM
inactive: [12] | [1]

COc1ccc(-c2cc(=O)c3c(O)cc(O)cc3o2)cc1O
inactive: [12]
active: [10] 4.69 µM | [14] 5.26 µM | [15] 6.62 µM | [5] 7.43 µM | [18] 10.5 µM | [6] 7.43 µM | [7] 9.35 µM

CC1CCC(C(=O)N(c2cc(C#CC(C)(C)C)sc2C(=O)O)C2CCC(O)CC2)CC1 (stereo unspecified)
inactive: [2] | [8] | [3] | [14] | [15] | [7]
active: [1] 9.04 µM | [13] 23.5 µM | [19] 26.4 µM

COc1ccc(C2Sc3ccccc3N(CCN(C)C)C(=O)C2OC(C)=O)cc1 (stereo unspecified)
inactive: [1] | [2] | [8] | [3] | [4] | [9] | [13] | [15] | [18] | [6] | [20]

CC(=O)N[C@@H](CS)C(=O)O
inactive: [1]

COc1cc2c(cc1OC)CN(CCc1ccc(NC(=O)c3cc(OC)c(OC)cc3NC(=O)c3cnc4ccccc4c3)cc1)CC2
active: [13] 13.2 µM | [18] 20.9 µM | [6] 23.5 µM | [20] 0.526 µM
not listed: [7] | [11] | [12] | [16] | [17] | [19]
inactive: all other assays above
